# Experimental data: the supplement of paper PMC6763611
# Tested on: Plasmodium falciparum NF54
# Assay: growth inhibition relative to untreated control; higher = more inhibition
# Conditions: 1 µM; MM + chorismate end-products (CM screening medium); 72 h
# How it was run: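 Growth inhibition was measured by SYBR Green fluorescence, normalised to untreated wells and corrected for background from uninfected erythrocytes. The parasites were P. falciparum NF54 ring stages (1% hematocrit, 1% parasitemia) exposed to single 5 μM or 1 μM doses of test compounds for 72 h at 37 °C, in either minimal RPMI or minimal RPMI containing 2.2 μM folate, 7.3 μM pABA, 7.3 μM pHBA, 111 μM tyrosine, 90 μM phenylalanine and tryptophan.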
row,Structure (SMILES),growth inhibition
1,CS(=O)(=O)c1ccc(C(=O)N(CC2CCCO2)c2nc3ccccc3s2)cc1[N+](=O)[O-] (centres undefined),< 0%
2,CN(C)CCNC(=O)N1CCCN(c2ncnc3cc(-c4ccccc4)sc23)CC1,72.9%
3,c1cc(C2=NCCN2)cc(-c2cc(-c3ccc(C4=NCCN4)cc3)no2)c1,81.6%
4,c1cncc(NCc2ccc(-c3cc4ccncc4cc3OC3CCNCC3)s2)c1,98.6%
5,CC(C(=O)N1CCCC1)N1CCN(S(=O)(=O)c2ccc(C(C)(C)C)cc2)CC1 (centres undefined),37.6%
6,COc1cc(C2=NCCN2)ccc1-n1cc(-c2cccc(C3=NCCN3)c2)nn1,51.9%
7,CC(C)NCC(=O)Nc1cccc(C(=O)Nc2cccc(C(F)(F)F)c2)c1,72.4%
8,O=S(=O)(c1ccc(Cl)cc1)N1CCN(C(=S)NCc2ccco2)CC1,97.7%
9,CN1CCN(c2cc(-c3ccc(F)cc3)nc(-c3ccncc3)n2)CC1,79.9%
10,CCN(CC)CCCN1CCN(C(=O)c2cccc(-c3noc(C(F)(F)F)n3)c2)CC1,86.3%
11,CCCCOC(=O)Nc1cc2nc(C3CCCCC3)[nH]c2cc1N1CCCC1,11.2%
12,CCN(CC)CCCCCCNc1cc(OC)cc2c(C)ccnc12,93.3%
13,CC(=O)Nc1ccc(-c2noc(CC3CCCN(Cc4cccc(F)c4C)C3)n2)cc1 (centres undefined),25.8%
14,CC(C)n1nc(-c2cc3c(Cl)cccc3[nH]2)c2c(N)ncnc21,50.4%
15,Cc1nnc(NC(=O)c2cn(-c3ccccc3)nc2-c2ccccc2C)o1,89.2%
16,O=C1Nc2ccc(Br)cc2C12NCCc1c2[nH]c2ccccc12 (centres undefined),97.4%
17,NCCCC(N)(C(=O)O)C(F)F (centres undefined),14%
18,CCCCc1ccc(NC(=O)Nc2ccc(O[C@H]3CCCC[C@@H]3N(C)c3ccccc3)c(F)c2)cc1,17.3%
19,COc1ccc(C2=NCCN2)cc1-c1cn(-c2cccc(C3=NCCN3)c2)nn1,84.5%
20,COc1cc(C2=NCCN2)ccc1-c1cn(-c2cccc(C3=NCCN3)c2)nn1,68.5%

row,Structure (SMILES),growth inhibition
1,CCCCN(CCCC)c1c(C#N)cc(S(=O)(=O)Nc2ccccc2)cc1C#N,< 0%
2,Nc1ncnc2[nH]nc(Cc3cccc4ccccc34)c12,12.3%
3,Cc1cc(C)nc(-n2nc(C)cc2Nc2ccccc2)n1,16.6%
4,CC(C)C(NC(=O)Cc1cccc2ccccc12)C(=O)Nc1cccc(C#N)c1 (centres undefined),89.9%
5,FC(F)(F)c1cccc(-c2nc3c(NCc4ccncc4)nccc3[nH]2)c1,99.9%
6,O=C(Nc1nc(-c2ccccn2)cs1)c1cncn1-c1ccccc1,25.9%
7,Cc1cc(OCC(=O)Nc2ccc(C(C)C)cc2)n(C)c(=O)c1C#N,18.1%
8,COc1cncc(-c2cncc(N3CCN(c4ccncc4)CC3)n2)c1,> 100%
9,CCc1ccccc1-n1c(C)cn2c3c(=O)n(C(C(=O)OC)C(C)C)c(=O)n(C)c3nc12 (centres undefined),72.6%
10,COc1ccc(C2(C(=O)Nc3ccc(Br)cc3)CCCC2)cc1,15.3%
11,C[C@]1(COc2ccc(N3CCC(Oc4ccc(OC(F)(F)F)cc4)CC3)cc2)Cn2cc([N+](=O)[O-])nc2O1,2.53%
12,Cc1nn2c(=O)c3c([nH]c2c1-c1ccc(Cl)cc1)CCCC3,< 0%
13,COc1cccc(OCC(=O)c2ccc(Br)cc2)c1,< 0%
14,CC(C)c1ncc(-c2ccncc2)c([C@H]2CC[C@H](CNC(=O)c3cccnc3)CC2)n1,77.1%
15,CN1CCCN(C(c2ccccc2)c2ccc(Cl)cc2)CC1 (centres undefined),< 0%
16,O=C(NCc1cc(Cl)cc(Cl)c1)c1c(C(F)(F)F)nc2ccccn12,2.45%
17,Cc1ccc2[nH]c3c(NCCN(C)C)ncnc3c2c1,97.6%
18,O=C(C1CCN(c2nnnn2-c2ccccc2)CC1)N1CCc2ccccc2C1,43.4%
19,Cn1ccnc1CNCCS(=O)(=O)c1cccc(Nc2ccc(-c3cccc(F)c3)cn2)c1,< 0%
